Hits are enriched below; roughly 3.5% of the tested compounds scored in any of these assays.
MITF primary = inhibitors of human MITF | O75030 | AlphaScreen MITF homodimerization, bead proximity signal | inhibition, % at 2.6 µM | 650,000 compounds, 0.91% hits; in the data active = inhibition above about 50%;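 note: 0% = vehicle wells with protein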
FBW7 activator = human FBW7 E3 ligase activation, primary screen. Q969H0. AlphaScreen FBW7–phospho-cyclin E peptide binding, activator screen. normalized activity (activation), % at 26.1 µM. 650,000 compounds, 0.13% hits. AID 1259310; in the data active = normalized activity above about 1.9%;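 note: purified mutant Fbw7 with reduced substrate affinity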
TEAD-YAP inh = TEAD-YAP interaction inhibition | HEK-TIYL cells, TEAD-Gal4/YAP UAS-luciferase luminescence | inhibition, % at 9.12 µM | 640,000 compounds, 1.4% hits | AID 1259422; in the data active = inhibition above about 32%;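 note: 0% = median of test compound wells and 100% = reference inhibitor wells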
GPR151 activ = human GPR151 activation; Q8TDV0; PathHunter beta-arrestin GPR151 cells, luminescence; activation, % at 11.2 µM; 650,000 compounds, 1% hits; in the data active = activation above about 4.9%;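 note: 0% = median of compound wells and 100% = cells with positive control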
Target sequence (Q8TDV0 whole entry, looked up): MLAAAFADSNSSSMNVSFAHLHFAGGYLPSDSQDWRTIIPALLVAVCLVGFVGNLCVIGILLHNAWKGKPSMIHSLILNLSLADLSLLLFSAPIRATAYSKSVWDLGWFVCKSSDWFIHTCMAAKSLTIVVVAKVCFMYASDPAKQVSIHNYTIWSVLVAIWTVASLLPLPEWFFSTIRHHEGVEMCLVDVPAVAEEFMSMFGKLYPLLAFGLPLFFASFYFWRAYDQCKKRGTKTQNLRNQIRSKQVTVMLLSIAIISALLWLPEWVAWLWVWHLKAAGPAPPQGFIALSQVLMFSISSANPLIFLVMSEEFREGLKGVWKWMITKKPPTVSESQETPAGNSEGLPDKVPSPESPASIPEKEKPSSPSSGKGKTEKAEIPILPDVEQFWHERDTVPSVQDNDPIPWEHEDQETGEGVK
Numbers without * were called inactive; . = no result shown; ! = a repeat was not active.

SMILES | MITF primary | FBW7 activator | TEAD-YAP inh | GPR151 activ
O=C(NC1CCCCCCC1)c1cccc(N2CCCC2=O)c1 | -8.1 | -0.1 | 45.9* | -0.1
Cc1cc(C)cc(OCC(=O)Nc2ccc(F)c([N+](=O)[O-])c2)c1 | 2.8 | 0.0 | 36.9* | 3.5
CC(=O)Nc1ccc(Nc2nc(-c3ccc(N4CCOCC4)nc3)nc3c2ncn3-c2ccsc2)cc1 | 3.7 | 0.0 | 42.8* | -1.6
O=[N+]([O-])c1ccc(N2CCCC2)cc1NCC(O)c1ccccc1 (configuration not stated) | 1.9 | -0.4 | 7.8 | -0.3
Cc1cc(C)cc(N=C2NC(=O)/C(=C\c3cc(C)n(-c4ccc(Cl)cc4)c3C)S2)c1 | 11.3 | 0.0 | -3.1 | 1.8
COc1ccc(C(=O)c2oc3ccc(N)cc3c2C)cc1 | -5.2 | 0.5 | 51.8* | 1.5
C/C(=N\N=C\c1ccncc1)c1nnn(-c2nonc2N)c1C | 11.7 | 0.6 | -9.6 | -2.2
CCCCC[C@@H](O)CC[C@H]1[C@H](O)CC(=O)[C@@H]1CCCCCCC(=O)O | 22.5 | . | . | 1.9
CCNc1cc(N2CCN(CC)CC2)c2noc3c2c1C(=O)c1ccccc1-3 | 61.1* | -1.1 | 21.5 | -0.1
NCCOc1cc(-c2cn[nH]c2)ccc1NC(=O)C1COc2ccccc2C1 (configuration not stated) | 13.0 | 0.2 | 41.2* | -0.8
COC(=O)C(C)OC(=O)c1ccc(Cl)c([N+](=O)[O-])c1 (configuration not stated) | 5.5 | 3.0* | 7.2 | 1.2
O=C(NNC(=O)c1nn(-c2ccc(Cl)cc2)cc1O)c1ccc2ccccc2n1 | 69.4* | -1.0 | 65.2* | -2.1
Oc1ccc(/C=N/NC(=S)Nc2cccnc2)c(O)c1O | 84.0* | -1.2 | -6.4 | -0.8
Cc1nn(C(=O)c2ccc(Cn3cnc([N+](=O)[O-])n3)o2)c(C)c1Br | 1.8 | -0.1 | -5.9 | 0.4
COC(=O)Nc1nc2ccc(C(=O)c3ccc(F)cc3)cc2[nH]1 | 11.6 | 0.2 | 34.7*! | 0.1
c1cnc(Nc2nc(NC3CC3)c3ncn(-c4ccsc4)c3n2)nc1 | 9.1 | 0.1 | 50.1* | 1.7
COc1ccccc1CNC(=O)C1CCCN1S(=O)(=O)c1cccc2nsnc12 (configuration not stated) | 4.8 | 0.6 | -4.4 | 0.5
O=C(c1ccccc1F)N1CCN(C2CCCCC2)CC1 | 35.6 | 0.1 | -0.3 | 2.8
CCC(=O)Nc1ccc2oc(-c3cccc(C)c3)nc2c1 | 8.3 | -0.1 | 82.1* | -6.5
O=C(NCCCN1CCOCC1)C(Cc1ccccc1)NS(=O)(=O)c1ccc(Cl)cc1 (configuration not stated) | -1.4 | 2.4* | 1.5 | -1.2
Cc1cc(C(=O)NC2CCCC2)ccc1[N+](=O)[O-] | 1.2 | 0.0 | -9.1 | -0.8
Cc1nc2c(-c3ccc(Cl)cc3)c(C)nn2c(N)c1-c1ccccc1 | 20.0 | 1.0 | 34.0* | -0.9
Cc1cc(C(=O)CN2CCN(C)CC2)c(C)n1-c1ccc(Br)cc1 | 88.0* | 0.5 | 7.8 | -1.2
O=C1CCCN1CCCNc1cc(-c2ccccc2)ncn1 | 15.2 | 0.1 | 4.8 | 0.4
CCN(C(C)=O)c1nnc(-c2ccc(C)cc2)s1 | -1.0 | -0.1 | 47.5* | -4.1
SMILES | MITF primary | FBW7 activator | TEAD-YAP inh | GPR151 activ
CNC(=O)CN(C1CCCCC1)S(=O)(=O)c1c(C)cc(C)cc1C | -8.6 | 0.0 | -1.1 | -0.2
CNC(=O)c1ncccc1Nc1cc(Nc2ccc3[nH]ncc3c2)ncc1C(F)(F)F | 2.6 | 0.0 | 9.0 | 1.2
O=C1N=C(N2CCOCC2)S/C1=C/C=C/c1ccccc1 | 26.4 | 0.4 | 44.6* | -0.6
CCc1cccc(NS(=O)(=O)c2ccc3c(c2)n(C)c(=O)n3C)c1 | 3.4 | 0.3 | 24.9 | 1.1
CCN(CC)c1ccc2cc(C=O)c(=O)oc2c1 | 11.2 | -0.2 | 8.3 | -0.1
COc1ccc(C(=O)n2c(=S)nc3cccc(C)n32)cc1 | -1.9 | 0.0 | 10.7 | 1.7
COc1ccccc1N1CCN(c2ncc(C(=O)N3CCN(C)CC3)c3ccccc23)CC1 | 8.2 | -0.1 | 35.3* | 1.2
CCc1c(C(=O)NC2CCCc3ccccc32)[nH]c(C)c1C(C)=O (configuration not stated) | -7.3 | 0.0 | 37.4* | 0.1
CCc1cccc2sc(NC(=O)c3ccc(OC)cc3)nc12 | 7.6 | -0.1 | -2.2 | -1.0
O=C(COc1ccccc1)NC(c1ccccc1)c1cc(Cl)c2cccnc2c1O (configuration not stated) | 0.0 | -0.1 | -4.5 | -1.0
CCOc1ccc(/C=C/C(O)=C2/C(=O)NC3(C)CC2c2ccccc2O3)cc1OC (configuration not stated) | -13.6 | -0.1 | 48.9* | -1.2
O=C1c2ccccc2C(=O)N1/N=C/c1ccc(O)c(O)c1O | 91.9* | -0.5 | -5.1 | 1.1
Cc1cc(C)cc(NC(=O)C2CCCN2C(=O)C(C)(C)C)c1 (configuration not stated) | 3.4 | 0.0 | 11.1 | -0.8
O=C(N/N=C\c1ccccc1O)c1cnccn1 | 59.4* | -0.5 | -12.2 | -1.2
COc1cc(CN2CCN(Cc3cccc(C)c3)CC2)cc(OC)c1O | 46.0 | 0.2 | -5.8 | 0.4
Cc1cc2nn(-c3ccccc3)nc2cc1NC(=O)COc1ccc(Cl)cc1C | 16.9 | 1.1 | -13.6 | 2.6
Cn1c(CNc2nc3ccccc3n2CCN2CCOCC2)nc2ccccc21 | 11.7 | 0.0 | -13.5 | -1.0
Cc1cc(/C=C2\Sc3ccccc3N2C)cc(C)[n+]1CCCN1CCOCC1 | 1.0 | -0.2 | 40.7* | -0.4
CCC(=O)NC(c1ccco1)c1cc(Cl)c2cccnc2c1O (configuration not stated) | 38.2 | -0.2 | 36.9* | 0.5
O=C(CSc1nnc(Cc2ccccc2)n1-c1ccccc1)n1c2c(c3ccccc31)CCCC2 | 4.2 | 0.1 | 5.8 | 0.9
COc1ccc(-c2csc(/C(C#N)=C\Nc3ccc(NC(C)=O)cc3)n2)cc1OC | 11.2 | 0.0 | -12.0 | -1.0
COc1ccc(F)c(CN2CCc3nnc(C(NC(=O)C4CCOC4)C(C)C)n3CC2)c1 (configuration not stated) | 3.5 | -0.1 | -3.5 | -1.3
CCn1cc(C(=O)N2CCC3(CC2)NC(=O)c2ccccc2N3)c(=O)c2ccc(C)nc21 | -5.2 | 0.1 | -17.3 | 2.0
CCOC(=O)N1CCc2c(sc(NCc3ccccn3)c2C(=O)Nc2ccc(OC)cc2OC)C1 | -1.4 | -0.6 | 47.8* | -1.2
CCC(Sc1nc2ccccc2c(=O)n1CCc1ccc(OC)c(OC)c1)C(=O)N1CCOCC1 (configuration not stated) | 11.3 | 0.1 | 11.4 | -1.1
SMILES | MITF primary | FBW7 activator | TEAD-YAP inh | GPR151 activ
Nc1ncnc(N/N=C/c2ccc(O)cc2O)c1[N+](=O)[O-] | 81.4* | -1.2 | -9.9 | -3.2
COc1ccc2c(c1)CCc1c(C(=O)Nc3cccc(O)c3)noc1-2 | -6.3 | 0.2 | 94.6* | -6.1
COc1cc(NC(=O)c2cc(-c3cccs3)on2)cc(OC)c1OC | -4.8 | -0.1 | 36.0* | -0.4
CN1CCN(/N=C/c2ccc(O)c(O)c2)CC1 | 79.3* | -0.1 | 8.4 | 2.1
NC(=O)c1ccccc1NC(=O)c1ccc(Cn2nnc3ccccc32)cc1 | 4.0 | -0.1 | 56.1* | 0.0
CCN(CC)S(=O)(=O)c1cccc(-c2cn3cccnc3n2)c1 | 7.4 | 0.1 | 6.9 | -1.3
CCOc1ccc(-n2cc(-c3ccccc3)c3c(N4CCN(c5cccc(Cl)c5)CC4)ncnc32)cc1 | -3.5 | 0.2 | 5.8 | 0.3
CCOCCn1c(=NC(=O)c2cccc(OC)c2OC)sc2ccccc21 | 10.6 | 0.0 | 74.2* | -4.6
O=C(Cn1cnc2c(nnn2-c2cccc(F)c2)c1=O)N1CCOCC1 | 9.2 | 0.2 | 4.6 | 0.5
C/C(CN1C(=O)c2ccccc2C1=O)=N/NC(=O)c1cc([N+](=O)[O-])cc([N+](=O)[O-])c1 | 9.8 | 0.3 | -1.2 | 0.5
